Screening data from PubChem.
In the library only some 12% were active in any assay of this set; here they are far more common.
HP1b chromo inh = inhibitors of HP1-beta chromodomain binding to methylated histone tails. P83916. AlphaScreen HP1-beta / biotin-H3K9me3 peptide binding. Potency, µM (titrated, usually from 114 µM), inactives show at the highest dose activity change, negative = inhibition, actives largely listed as inhibitors. 390,000 compounds, 0.56% hits. AID 540317; note: potency is the fitted concentration of half-maximal effect; nearly all actives have a fitted effect of over 70% in size
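AlphaScreen: HP1-beta (50 nM) preformed 30 min with biotin-H3(1-18)K9me3 peptide (50 nM) in PBS pH 7.4, 0.01% Tween-20. Compound added for 30 min at RT, then streptavidin donor/nickel chelate acceptor beads (10 ug/mL) for 30 min.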
PI5P4Ka inh = inhibitors of human PI5P4K alpha | P48426 | PI5P4Kalpha enzyme, ADP-Glo luminescence, 60 min; stronger effect = lower value | max response, % | 330,000 compounds, 1.2% hits; active = max response of -50% or lower; inconclusive = between -30% and -50%; inactive = -30% or higher; note: value at the top dose of about 77 µM; % is set by controls: 0 for no effect and ±100 for the full control effect
Target sequence (P48426 whole entry, looked up): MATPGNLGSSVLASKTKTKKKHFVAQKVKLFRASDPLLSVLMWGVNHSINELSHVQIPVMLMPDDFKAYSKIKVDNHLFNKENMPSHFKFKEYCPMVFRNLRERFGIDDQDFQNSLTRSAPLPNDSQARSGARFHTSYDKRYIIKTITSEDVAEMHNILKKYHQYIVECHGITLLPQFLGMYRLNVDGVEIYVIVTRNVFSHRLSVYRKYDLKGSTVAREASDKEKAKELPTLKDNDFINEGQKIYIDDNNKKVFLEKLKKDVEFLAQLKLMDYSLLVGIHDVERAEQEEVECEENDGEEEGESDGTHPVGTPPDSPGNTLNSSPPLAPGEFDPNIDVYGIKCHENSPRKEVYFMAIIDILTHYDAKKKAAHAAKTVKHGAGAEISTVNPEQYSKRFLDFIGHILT
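Reactions run in 0.038 M HEPES pH 7.4, 0.28 mM EGTA, 0.1% CHAPS and 5% DMSO, with PI5P4Kalpha, substrate, compound and 5 microM ATP final, one hour at room temperature. Readout is ADP-Glo luminescence.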
G9a inh = inhibitors of human histone lysine methyltransferase G9a; AID 504332; Q96KQ7; G9a H3K9 monomethylation, AlphaScreen, 2 h; Potency, µM (doses to about 102 µM), for the others: at the top dose activity, negative = inhibition, hits mostly inhibitors; 350,000 compounds, 8.8% hits; note: potency is the fitted concentration of half-maximal effect; % is set by controls: 0 for no effect and ±100 for the full control effect; nearly all actives have a fitted effect of over 75% in size
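Chemiluminescent proximity detection of H3K9 monomethylation, read after 10 min bead incubation in the dark. Reaction: 20 nM G9a, 500 nM biotin-H3K9 peptide, 20 uM SAM cofactor, 2 h, room temperature, following 15 min enzyme-compound preincubation.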
JMJD2A Tudor inh = blocks the human JMJD2A Tudor domain; Potency, µM (highest dose often 114 µM), without a hit: at the highest dose activity change, negative = inhibition, hits mostly inhibitors; 390,000 compounds, 4.4% hits; AlphaScreen JMJD2A-Tudor / H3K4me3 peptide binding; note: potency is the fitted concentration of half-maximal effect; % is set by controls: 0 for no effect and ±100 for the full control effect; nearly all actives have a fitted effect of over 50% in size
PLK1 PBD inh = blocks phosphopeptide binding to human PLK1 polo-box domain; P53350; Plk1 PBD binding of FITC phosphopeptide, fluorescence polarization; Potency, µM, inactives show max response, negative = inhibition, usual class: inhibitors; 360,000 compounds, 2.8% hits; AID 720504; note: potency is the fitted concentration of half-maximal effect; series mostly up to about 57 µM; % is set by controls: 0 for no effect and ±100 for the full control effect; nearly all actives have a fitted effect of over 65% in size
BAZ2B inh = blocks human BAZ2B | Potency, µM (highest dose often 114 µM), for the others: at the top dose activity change, negative = inhibition, hits mostly inhibitors | 360,000 compounds, 4.4% hits | AlphaScreen BAZ2B-H3K14Ac peptide displacement | Q9UIF8; note: potency is the fitted concentration of half-maximal effect; % is set by controls: 0 for no effect and ±100 for the full control effect; nearly all actives have a fitted effect of over 60% in size
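BAZ2B (50 nM) with biotin-H3(5-23)K14Ac peptide (50 nM) in PBS pH 7.4, 0.01% Tween-20, preformed 30 min, then compound 30 min at room temperature; top concentration 110uM. AlphaScreen streptavidin donor/nickel chelate acceptor beads (10 ug/mL final), 20 min dark, signal read.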
Active calls of the source: *; ? = inconclusive; . = not tested or not shown; [ ] = dose if it differs, or a comment. Unless noted, calls come from the whole dose curve; as a rule, active = well fitted curve in the direction sought with a large enough effect; inconclusive = small, poorly fitted or top-dose-only effect, or another doubt; inactive = no such curve, though single readings can be large; an effect the other way counts as inactive or inconclusive.

SMILES	HP1b chromo inh	PI5P4Ka inh	G9a inh	JMJD2A Tudor inh	PLK1 PBD inh	BAZ2B inh
Cc1c(C(=O)Oc2cccc3cccnc23)cccc1[N+](=O)[O-]	?	0	?	45µM*	-14%	14µM*
CCN1CCN(C(=O)CSc2nc(N)cc(N)n2)CC1	37%	-23	45µM*	-14%	-10%	-9%
O=C(Nc1nc(-c2ccccc2)cs1)c1cccc([N+](=O)[O-])c1C(=O)O	34%	-1	50µM*	-21%	-15%	2%
COc1ccc(Br)cc1CNC(=O)Cn1ncn2nc(-c3cccs3)cc2c1=O	18%	.	-34%[59 µM]	-11%	.	-29%
Fc1ccccc1Oc1nc(-c2ccncc2)nc2ccccc12	38%	8	.	-6%	9%	5%
COCc1cc(C)nc(N2CCN(Cc3ccccc3)CC2)c1C#N	23%	2	50µM*	7%	1%	34%
CC(=O)c1ccc(N2Cc3ccccc3C3(CCOCC3)C2=N)cc1	37%	1	56µM*	-5%	2%	-25%
O=C(NC(=S)Nc1ccc(N2CCCC2)cc1)c1ccc(F)cc1	-15%	-4	?	?	6%	11µM*
COc1cc(/C=N/Nc2nc(C)cc(=O)[nH]2)cc(OC)c1O	34%	7	28µM*	-18%	9%	-3%
CCN1CCN(C(=O)c2c(-c3c(F)cccc3Cl)noc2C)CC1	50%	-2	12%	1%[57.1 µM]	-17%	-12%
O=c1c(-c2cccc(F)c2)nc2cncnc2n1C1CC1	.	.	4%[12.7 µM]	.	.	.
O=c1c2c(nc3n1CCCCC3)sc1c(O)c(Br)ccc12	-5%	.	1.8µM*	-18%	-11%	-4%
O=C(c1ccc2oc(CCCc3ccccc3)nc2c1)N1CCCC1	29%	1	34%	0%	-4%	-4%
CCOc1ccc(CSC(CC(=O)O)C(=O)O)cc1 (configuration not stated)	47%	5	.	-4%	-16%	79µM*
COc1ccc(NS(=O)(=O)c2ccc3oc(SCc4ccc(F)cc4)nc3c2)cc1	-5%	1	79µM*	-26%	?	-3%
O=c1[nH]cnc(CN2CCCCC2)c1O	23%	2	.	50µM*	-3%	.
COC(=O)/C=C1\OCc2c(F)cccc21	.	-12	.	.	-4%	.
FC(F)(F)c1ccccc1CN1CCN(C2CCCCCC2)CC1	?	-7	2.5µM*	6.3µM*	-11%	50µM*
c1ccc(-c2nn3c(Cn4nnc5ccccc54)nnc3s2)nc1	-28%	.	?	?	27µM*	-31%
CC(=O)/C(=N\Nc1ccccc1)Sc1nnc(-c2ccccc2)n1-c1ccccc1	52%	-2	10µM*	32µM*	1%	-11%
O=C(Nc1cc(C(F)(F)F)ccc1N1CCCCC1)c1ccc(Br)o1	5%	4	0%	8%	-3%	?
COc1cc(OC)c(CN2CCc3c([nH]c4ccccc34)C2)cc1Br	-20%	1	?	?	1%	?
COCCn1c(=O)c(-c2ccc(Cl)cc2)nc2cnc(Nc3ccccc3)nc21	.	.	-4%[0.501 µM]	.	.	.
Cn1c2ccccc2c(=O)c2c(=O)n(-c3ccccc3)c(-c3ccc(C(C)(C)C)cc3)nc21	36%	-10	-6%	-31%	-13%	-22%
